# Among all 16,000 compounds or so, about 5,100 (32%) were called active. Roughly 25% stayed inconclusive and do not appear here. This is one part of the list. Unmarked numbers belong to inactive results. Calls follow the shape of the dose curve; as a rule, active = well fitted curve in the direction sought with a large enough effect; inconclusive = small, poorly fitted or top-dose-only effect, or effect the other way; inactive = no such curve, though single readings can be large or run the other way.
# Molecular target: Cytochrome P450 3A4 (Homo sapiens) (UniProt P08684)
# Assay: Cytochrome panel assay with activity outcomes
# Settings: recombinant CYP, pro-luciferin dealkylation, luminescence, p450-cyp3a4; series mostly up to 57.1 µM; activity, negative = inhibition: at the top concentration
# % is scaled to controls: 0 for no effect and ±100 for the full control effect.
# Cytochrome P450 3A4 (Homo sapiens), sequence (P08684 whole entry, looked up): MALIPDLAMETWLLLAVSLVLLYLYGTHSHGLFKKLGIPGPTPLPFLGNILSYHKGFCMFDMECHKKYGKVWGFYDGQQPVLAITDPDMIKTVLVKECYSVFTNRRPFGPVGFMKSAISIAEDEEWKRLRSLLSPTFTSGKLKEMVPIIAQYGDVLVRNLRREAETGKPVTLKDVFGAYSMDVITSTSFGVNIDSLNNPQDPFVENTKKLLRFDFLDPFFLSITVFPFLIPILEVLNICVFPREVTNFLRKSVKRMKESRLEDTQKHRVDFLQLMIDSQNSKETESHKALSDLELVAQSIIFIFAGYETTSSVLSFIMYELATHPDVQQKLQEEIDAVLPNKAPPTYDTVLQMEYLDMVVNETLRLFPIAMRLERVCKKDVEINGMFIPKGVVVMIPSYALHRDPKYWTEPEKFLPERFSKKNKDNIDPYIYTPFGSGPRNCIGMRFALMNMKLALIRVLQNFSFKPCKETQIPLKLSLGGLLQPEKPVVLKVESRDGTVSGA
Compound,"activity, negative = inhibition",AC50
O=C1CCCC=C1[C@@H](O)CCOC(c1ccccc1)(c1ccccc1)c1ccccc1,-80.3% [at 11.4 µM],–
CN(Cc1cc(Cl)cc(Cl)c1O)Cc1c(O)ccc2ccccc12,-29.5% [at 11.4 µM],–
CC(C)(C)n1nc(-c2ccc(Cl)cc2)c2c(N)ncnc21,-12.7%,–
Cc1nnsc1SC(C)C(=O)O (stereo unspecified),-7.52%,–
CN(C)Cc1cc(O)c(O)c(CN(C)C)c1,-13.7% [at 11.4 µM],–
CN(C)Cc1ccccc1-c1nccc(NCc2cccs2)n1,-26.2%,–
C=CC[C@@H]1C=C[C@H](Oc2ccc(C)cc2)[C@H](COC(=O)NCc2cccc3ccccc23)O1,–,3.16 µM (active)
O=C(NC1CCCCC1)C(c1ccccc1)N1CCOCC1 (stereo unspecified),–,11.2 µM (active)
COc1cccc(-c2[nH]nc3c2C(c2ccc(C)o2)C(C#N)=C(N)O3)c1 (stereo unspecified),-27.5% [at 2.29 µM],–
c1ccc2c(CSc3nnc(-c4ccncc4)o3)cccc2c1,–,15.8 µM (active)
COC(=O)N1CCC2(CC1)CN(C(=O)Nc1ccc(OC)cc1)C2,2.58%,–
O=C(NCCc1ccc(O)cc1)c1ccc(Cl)cc1,1.62% [at 2.29 µM],–
CN(C)CCCNc1ncnc2nc[nH]c12,-8.34% [at 11.4 µM],–
COc1ccc(-c2nnn(CC(=O)N(CC(=O)NCCC(C)C)Cc3cccs3)n2)cc1OC,–,12.6 µM (active)
CCc1c(C(C)O)oc2ccc3c(C)cc(=O)oc3c12 (stereo unspecified),7.59% [at 2.29 µM],–
CC(C)CC(=O)Nc1ccccc1-c1nnn(CC(=O)N2CCc3ccccc3C2)n1,-9.5%,–
CC1(O)CC(=O)N(c2ccccc2)O1 (stereo unspecified),1.65% [at 2.29 µM],–
CN(C)c1ccc(-c2cncnc2-n2ccnc2)cc1,–,2.51 µM (active)
COc1ccc2[nH]cc(CCNc3ncnc4ccc(-c5cccnc5)cc34)c2c1,–,1 µM (active)
CNc1nc(-c2cccc(NS(C)(=O)=O)c2)nc2ccccc12,–,10 µM (active)
N#Cc1cccc(NC(=O)N2CCCC3(CCN(C(=O)c4ccco4)CC3)C2)c1,–,5.01 µM (active)
COc1cc(C=O)ccc1OCCCOc1ccccc1C(=O)O,-6.53%,–
Cc1[nH]c2ccccc2c1C(c1ccccn1)N1CCC(C)CC1 (stereo unspecified),–,2.24 µM (active)

Compound,"activity, negative = inhibition",AC50
CC(=O)c1ccc(OC(=O)C2c3ccccc3Oc3ccccc32)cc1,10.9% [at 2.29 µM],–
c1csc(CNc2ncncc2-c2ccoc2)c1,–,2 µM (active)
COc1ccc2[nH]cc(CCNc3ncnc4ccc(-c5ccoc5)cc34)c2c1,–,3.98 µM (active)
CC(C)(C)Nc1nc(N2CCCC2)nc(N2CCCC2)n1,11.3% [at 2.29 µM],–
COc1ccc(CNC(=O)C2CC(c3ccc(OC)cc3)=NO2)cc1 (stereo unspecified),2.43%,–
N#Cc1cccc(-c2cncnc2-n2ccnc2)c1,–,2.51 µM (active)
CC(C)CN1CCCC2(CCN(S(=O)(=O)c3ccccc3)CC2)C1,–,15.8 µM (active)
COc1cc2c(cc1OC)C(c1ccc(N)cc1)=NNC(=O)C2,–,12.6 µM (active)
Cc1cccc(CNc2ccnc(-c3ccoc3)n2)c1,–,1 µM (active)
BrC(c1cccc2ccccc12)c1cccc2ccccc12,-10.7% [at 11.4 µM],–
CCN(CC)C(=O)CSc1nnc(-c2ccncc2)n1N,-8%,–
COc1ccc2[nH]cc(CCNc3ncncc3-c3c(C)noc3C)c2c1,–,0.794 µM (active)
COc1ccc(-n2c(=O)c(CCc3ccccc3)nc3cnc(N4CCOCC4)nc32)cc1,–,12.6 µM (active)
Cc1cc(N)c2ccccc2[n+]1CCCCCCCCCCCCCC[n+]1c(C)cc(N)c2ccccc21,–,10 µM (active)
CCc1ccc2[nH]c(O)c(N=Nc3nc(-c4ccccc4)cs3)c2c1,-16.3% [at 2.29 µM],–
CCOC(=O)CCN1C(=O)[C@H]2[C@H]3[C@H](O)[C@H](O)C/C(=N/O[C@@H]4O[C@@H](COC(C)=O)[C@@H](OC(C)=O)[C@@H](OC(C)=O)[C@H]4OC(C)=O)[C@H]3CC[C@@H]2C1=O,-10.4% [at 11.4 µM],–
Cc1ccc(C)c(C(=N)c2ccccc2Cc2ccccc2)c1,–,3.98 µM (active)
COc1ccc2c3c(ccc2c1)N[C@H](C(=O)O)CC3,-10.2% [at 11.4 µM],–
CCNC(=S)NNC(=O)c1cc(CC(C)C)nc2ccccc12,-3.62% [at 2.29 µM],–
N[C@H](C(=O)O)c1ccc(C(=O)O)cc1,-13.3%,–
Cc1c(CCO)c(=O)n(-c2ccccc2)n1S(=O)(=O)c1c(Cl)cc(Cl)cc1Cl,–,4.47 µM (active)
COc1ccc(C(=O)Nc2ccc3c(c2)nc(CN2CCN(C(C)=O)CC2)n3C)cc1,-0.562% [at 2.29 µM],–
CCOC(=O)C1=C(N)n2c(s/c(=C/c3ccccc3)c2=O)=C(C(=O)OCC)C1c1ccccc1 (stereo unspecified),-8.49%,–

Compound,"activity, negative = inhibition",AC50
O=C(COc1ccc(/C=N/NC(=O)c2ccccc2)cc1)Nc1ccc([N+](=O)[O-])cc1,10.2%,–
CC(C)NC(=O)/C(=N\O)c1ccccc1,0.0184%,–
CCCCn1c(SCC(N)=O)nc2ccc(N3CCOCC3)cc2c1=O,–,10 µM (active)
CC[C@@]1(O)C(=O)OCc2c1cc1n(c2=O)Cc2cc3c(CN(C)C)c(O)ccc3nc2-1,-2.47% [at 11.4 µM],–
Cn1cccc1C(=O)N1CCC[C@@]2(CCN(C(c3ccccc3)c3ccccc3)C2)C1,–,12.6 µM (active)
Cc1c(Cl)c([N+](=O)[O-])nn1Cc1ccc(C(=O)N/N=C\c2cccc(Br)c2)o1,–,3.98 µM (active)
COc1ccc(C(=O)NNC(=O)Cc2ccc(-c3ccccc3)cc2)cc1OC,–,6.31 µM (active)
NC(=O)/C(=N\OC(=O)c1ccco1)c1nc(-c2ccc(Br)cc2)cs1,-10.3%,–
Cc1ccccc1-c1cncnc1NCc1cccs1,–,0.501 µM (active)
COc1ccc2[nH]cc(CCNc3ccnc(-c4ccc(C(=O)N(C)C)cc4)n3)c2c1,–,3.16 µM (active)
O=C(NOC(=O)c1cc(Br)ccc1Cl)c1cccs1,8.25%,–
Cc1cc(Br)ccc1NCc1ccccn1,–,15.8 µM (active)
O=S(=O)(O)c1ccc(N=Nc2ccccc2)cc1,0.763% [at 11.4 µM],–
CN(C)c1ncc2nc(-c3ccc(F)cc3)c(=O)n(C3CC3)c2n1,-4.1%,–
c1ccc(C2CCC(N3CCC(N4CCCCC4)CC3)CC2)cc1 (stereo unspecified),-4.19% [at 2.29 µM],–
CC(N)=NCc1cccc(CN)c1,-12.2%,–
COc1ccc2[nH]cc(CCNc3ccnc(-c4ccc5c(c4)OCO5)n3)c2c1,–,2.51 µM (active)
CSc1nsc(SC)c1NC(=O)OCC1CCCO1 (stereo unspecified),-5.42% [at 11.4 µM],–
COc1ccccc1-c1cc(C(=O)Nc2cc(C)n(Cc3ccc(Cl)cc3)n2)no1,–,15.8 µM (active)
c1ccc2sc(SCSc3nc4ccccc4s3)nc2c1,–,3.16 µM (active)
NC(=O)[C@H]1CC2(CC(c3cccc(NC(=O)c4ccccc4)c3)=NO2)CN1C(=O)[C@H]1CCC(=O)N1 (stereo partly specified),10.5%,–
C[C@@H]1/C=C\CC(=O)OC[C@H](C)C(=O)N[C@@H](C)C(=O)OC1,-13.1% [at 11.4 µM],–
CCSc1nnc(-c2ccc(Cl)cc2)c2ccccc12,15.9% [at 2.29 µM],–

Compound,"activity, negative = inhibition",AC50
O[C@H](CN1CCN(c2cccc(Cl)c2)CC1)C(c1ccccc1)c1ccccc1,-19.9%,–
Cn1cc(-c2nnc(-c3ccccc3)o2)c2ccccc21,–,14.1 µM (active)
COc1ccc2[nH]cc(CCNc3ccnc(-c4c(C)noc4C)n3)c2c1,–,2.51 µM (active)
CN(Cc1ccco1)c1ncnc2ccc(-c3ccccc3Cl)cc12,–,15.8 µM (active)
Cc1sc(NC(=O)C2CCCCC2)c(C#N)c1-c1ccccc1,–,8.91 µM (active)
O=C(NCc1ccco1)c1ccc2c(=O)n(-c3ccccc3)c(=S)[nH]c2c1,-4.58%,–
COC(=O)C1C(=O)C2=C(CC1C)NC(=O)CC2c1cccc(C)c1 (stereo unspecified),–,14.1 µM (active)
Cc1cc(C)cc(OCC(=O)Nc2ccc3c4c(cccc24)CC3)c1,-27%,–
c1ccc2nc(C3=NCCN3)ccc2c1,7.89%,–
CS(=O)(=O)c1ccccc1-c1nc(-c2cc(C(F)(F)F)cc(C(F)(F)F)c2)no1,4.25% [at 2.29 µM],–
O=C(O)[C@H](Cc1cc(I)c(O)c(I)c1)C1CCCCC1,-12.6% [at 11.4 µM],–
O=C(CN1CCN(S(=O)(=O)c2ccc(F)cc2)CC1)Nc1ccc2c(c1)OCO2,–,2 µM (active)
O=C(O)Cn1c(-c2ccccc2)nc2ccccc21,3.83%,–
Cc1ccc(-n2c(N)c(C(=O)NCc3ccco3)sc2=S)cc1,–,25.1 µM (active)
C=CCCC(=O)Nc1nc(C)c(-c2csc(Nc3ccc(Cl)cc3)n2)s1,–,10 µM (active)
O=C(N/N=C/c1c[nH]c2ccccc12)c1cc(-c2ccc(-c3ccccc3)cc2)n[nH]1,-5.85% [at 2.29 µM],–
CN(C)Cc1cc(C(C)(C)C)ccc1-c1ccc(C(C)(C)C)cc1CN(C)C,5.04% [at 11.4 µM],–
CC(=O)N1CCN(C(=O)CC2OC(=O)c3ccccc32)CC1 (stereo unspecified),–,12.6 µM (active)
COc1cccc(N2CCN(C(=O)Nc3ccc4c(c3)NC(=O)CO4)CC2)c1,-22.6%,–
Cc1cc(CC(=O)O)n(C)c1C(=O)c1ccc(Cl)cc1,-11.7% [at 25.6 µM],–
N#CCCn1c(=O)c(-c2ccc(F)cc2)nc2cnc(OCc3ccccc3)nc21,–,15.8 µM (active)
c1ccc(C(c2ccccc2)N2CCC3(CCNCC3)CC2)cc1,-12.2%,–

# Source: PubChem BioAssay AID1851 (National Center for Advancing Translational Sciences (NCATS), 2009)
